Results published in the supplement of paper PMC8728848.
The entries come from a sample that favours the strongest signals as a whole.

Columns and labels:
Experiment in all cases: glycan array binding signal (z-score within array); higher = stronger binding
Settings in all cases: glycan notation: IUPAC condensed, linker removed
[1] = target: Fuc(a1-2)Gal(b1-3)GalNAc(b1-3)Gal
In short: (§1)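 Glycan array data were curated from 3228 arrays in the Consortium for Functional Glycomics database and kept only where the protein sequence was available. Glycan names were converted to IUPAC-condensed notation, and columns mapping to the same glycan were averaged. The binding signal is a within-array Z-score, averaged across arrays of the same protein sequence at different concentrations or buffers and across linkers. Negative Z-scores can be read as non-binding.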

[2] = target: Fuc(a1-2)Gal(b1-3)GalNAc(b1-3)Gal(a1-4)Gal(b1-4)Glc
In short: as §1

Fuc(a1-2)Gal(b1-3)GlcNAc = target: Fuc(a1-2)Gal(b1-3)GlcNAc
In short: as §1

[3] = target: Fuc(a1-2)[Gal(a1-3)]Gal(b1-3)GalNAc(b1-3)Gal(a1-4)Gal(b1-4)Glc
In short: as §1

[4] = target: Fuc(a1-2)[Gal(a1-3)]Gal(b1-3)GlcNAc
In short: as §1

[5] = target: Fuc(a1-2)[GalNAc(a1-3)]Gal(b1-4)GlcNAc(b1-3)Gal(b1-4)GlcNAc(b1-3)Gal(b1-4)GlcNAc
In short: as §1

[6] = target: Fuc(a1-2)[GalNAc(a1-3)]Gal(b1-4)[Fuc(a1-3)]GlcNAc
In short: as §1

[7] = target: Fuc(a1-2)[GalNAc(b1-3)]Gal
In short: as §1

Fuc(a1-3)GlcNAc = target: Fuc(a1-3)GlcNAc
In short: as §1

[8] = target: Fuc(a1-3)[Gal(b1-4)]GlcNAc(b1-2)Man
In short: as §1

Gal(a1-3)Gal(b1-3)GlcNAc = target: Gal(a1-3)Gal(b1-3)GlcNAc
In short: as §1

[9] = target: Gal(a1-3)Gal(b1-3)GlcNAc(b1-2)Man(a1-3)[Gal(a1-3)Gal(b1-3)GlcNAc(b1-2)Man(a1-6)]Man(b1-4)GlcNAc(b1-4)GlcNAc
In short: as §1

[10] = target: Gal(a1-3)Gal(b1-4)GlcNAc(b1-3)GalNAc
In short: as §1

[11] = target: Gal(a1-4)Gal(b1-4)GlcNAc(b1-2)Man(a1-3)[Gal(a1-4)Gal(b1-4)GlcNAc(b1-2)Man(a1-6)]Man(b1-4)GlcNAc(b1-4)GlcNAc
In short: as §1

Gal(b1-2)Gal = target: Gal(b1-2)Gal
In short: as §1

Gal(b1-3)Gal(b1-4)GlcNAc = target: Gal(b1-3)Gal(b1-4)GlcNAc
In short: as §1

[12] = target: Gal(b1-3)GalNAc(a1-3)[Fuc(a1-2)]Gal(b1-4)GlcNAc
In short: as §1

[13] = target: Gal(b1-3)GlcNAc(b1-2)Man(a1-3)[Gal(b1-3)GlcNAc(b1-2)Man(a1-6)]Man(b1-4)GlcNAc(b1-4)[Fuc(a1-6)]GlcNAc
In short: as §1

[14] = target: Gal(b1-3)GlcNAc(b1-2)[Gal(b1-3)GlcNAc(b1-6)]Man(a1-6)[Gal(b1-3)GlcNAc(b1-2)Man(a1-3)]Man(b1-4)GlcNAc(b1-4)GlcNAc
In short: as §1

Gal(b1-4)Gal = target: Gal(b1-4)Gal
In short: as §1

Gal(b1-4)GlcNAc = target: Gal(b1-4)GlcNAc
In short: as §1

[15] = target: Gal(b1-4)GlcNAc(b1-2)[Gal(b1-4)GlcNAc(b1-4)]Man(a1-3)[Gal(b1-4)GlcNAc(b1-2)[Gal(b1-4)GlcNAc(b1-6)]Man(a1-6)]Man(b1-4)GlcNAc(b1-4)GlcNAc
In short: as §1

[16] = target: Gal(b1-4)GlcNAc(b1-3)Gal(b1-4)GlcNAc(b1-3)Gal(b1-4)GlcNAc(b1-3)Gal(b1-4)GlcNAc(b1-2)[Gal(b1-4)GlcNAc(b1-3)Gal(b1-4)GlcNAc(b1-3)Gal(b1-4)GlcNAc(b1-3)Gal(b1-4)GlcNAc(b1-6)]Man(a1-6)[Gal(b1-4)GlcNAc(b1-3)Gal(b1-4)GlcNAc(b1-3)Gal(b1-4)GlcNAc(b1-3)Gal(b1-4)GlcNAc(b1-2)Man(a1-3)]Man(b1-4)GlcNAc(b1-4)[Fuc(a1-6)]GlcNAc
In short: as §1

[17] = target: Gal(b1-4)GlcNAc(b1-3)Gal(b1-4)GlcNAc(b1-3)Gal(b1-4)GlcNAc(b1-3)Gal(b1-4)GlcNAc(b1-3)Gal(b1-4)GlcNAc(b1-2)Man(a1-3)[Gal(b1-4)GlcNAc(b1-3)Gal(b1-4)GlcNAc(b1-3)Gal(b1-4)GlcNAc(b1-3)Gal(b1-4)GlcNAc(b1-3)Gal(b1-4)GlcNAc(b1-2)Man(a1-6)]Man(b1-4)GlcNAc(b1-4)GlcNAc
In short: as §1

[18] = target: Gal(b1-4)GlcNAc(b1-3)Gal(b1-4)[Fuc(a1-3)]GlcNAc(b1-3)Gal(b1-4)[Fuc(a1-3)]GlcNAc
In short: as §1

Gal3S(b1-3)GlcNAc = target: Gal3S(b1-3)GlcNAc
In short: as §1

Gal3S(b1-4)Glc6S = target: Gal3S(b1-4)Glc6S
In short: as §1

[19] = target: Gal3S(b1-4)[Fuc(a1-3)]Glc6S
In short: as §1

[20] = target: Gal3S(b1-4)[Fuc(a1-3)]GlcNAc6S
In short: as §1

Gal4S6S(b1-4)GlcNAc = target: Gal4S6S(b1-4)GlcNAc
In short: as §1

Gal6S(b1-4)GlcNAc = target: Gal6S(b1-4)GlcNAc
In short: as §1

[21] = target: GalNAc(b1-3)Gal(a1-4)Gal(b1-4)GlcNAc
In short: as §1

[22] = target: GalNAc(b1-3)Gal(a1-6)Gal(b1-4)Glc
In short: as §1

GalNAc(b1-4)GlcNAc = target: GalNAc(b1-4)GlcNAc
In short: as §1

[23] = target: GlcNAc(a1-4)Gal(b1-4)GlcNAc
In short: as §1

[24] = target: GlcNAc(a1-4)Gal(b1-4)GlcNAc(b1-3)Gal(b1-4)[Fuc(a1-3)]GlcNAc(b1-3)Gal(b1-4)[Fuc(a1-3)]GlcNAc
In short: as §1

[25] = target: GlcNAc(b1-3)Gal(b1-4)GlcNAc(b1-2)Man(a1-3)[GlcNAc(b1-3)Gal(b1-4)GlcNAc(b1-2)Man(a1-6)]Man(b1-4)GlcNAc(b1-4)[Fuc(a1-6)]GlcNAc
In short: as §1

Kdn(a2-3)Gal(b1-4)Glc = target: Kdn(a2-3)Gal(b1-4)Glc
In short: as §1

[26] = target: Neu5Ac(a2-3)Gal(b1-3)GlcNAc(b1-3)Gal(b1-4)GlcNAc
In short: as §1

[27] = target: Neu5Ac(a2-3)Gal(b1-3)GlcNAc(b1-6)GalNAc
In short: as §1

[28] = target: Neu5Ac(a2-3)Gal(b1-4)GlcNAc(b1-2)Man(a1-3)[Neu5Ac(a2-6)Gal(b1-4)GlcNAc(b1-2)Man(a1-6)]Man(b1-4)GlcNAc(b1-4)GlcNAc
In short: as §1

[29] = target: Neu5Ac(a2-3)Gal(b1-4)GlcNAc(b1-2)[Neu5Ac(a2-3)Gal(b1-4)GlcNAc(b1-6)]Man(a1-6)[Neu5Ac(a2-3)Gal(b1-4)GlcNAc(b1-2)Man(a1-3)][GlcNAc(b1-4)]Man(b1-4)GlcNAc(b1-4)GlcNAc
In short: as §1

[30] = target: Neu5Ac(a2-3)Gal(b1-4)GlcNAc(b1-3)Gal
In short: as §1

[31] = target: Neu5Ac(a2-3)Gal(b1-4)GlcNAc(b1-3)Gal(b1-4)GlcNAc(b1-3)Gal(b1-4)GlcNAc(b1-2)Man(a1-3)[Neu5Ac(a2-3)Gal(b1-4)GlcNAc(b1-3)Gal(b1-4)GlcNAc(b1-3)Gal(b1-4)GlcNAc(b1-2)Man(a1-6)]GalNAc
In short: as §1

[32] = target: Neu5Ac(a2-3)Gal(b1-4)GlcNAc(b1-3)[Neu5Ac(a2-3)Gal(b1-4)GlcNAc(b1-6)]GalNAc
In short: as §1

[33] = target: Neu5Ac(a2-3)Gal(b1-4)GlcNAc(b1-6)[Gal(b1-3)]GalNAc
In short: as §1

[34] = target: Neu5Ac(a2-6)Gal(b1-3)GlcNAc(b1-3)[Gal(b1-4)GlcNAc(b1-6)]Gal(b1-4)Glc
In short: as §1

[35] = target: Neu5Ac(a2-6)Gal(b1-4)GlcNAc(b1-2)Man(a1-3)[Gal(b1-4)GlcNAc(b1-2)Man(a1-6)]Man(b1-4)GlcNAc(b1-4)GlcNAc
In short: as §1

[36] = target: Neu5Ac(a2-6)Gal(b1-4)GlcNAc(b1-6)[Gal(b1-3)GlcNAc(b1-3)]Gal(b1-4)Glc
In short: as §1

[37] = target: Neu5Ac(a2-6)GlcNAc(b1-4)GlcNAc(b1-4)GlcNAc
In short: as §1

B1: FimA-N1 (Actinomyces oris) (protein)
chain: MHHHHHHSSGVDLGTENLYFQSNATETPNYGNIKTDATGSLVIHKHLTGGGKDIGTPTGTAQNADDKGPAVEGVVFTAYPITDINLKDPAGWDTISNLSRTGVPDSACANPAAPTLGAHQFGTPKVSPATTKEGLATITEMPVQAYLVCETTTPGDIVQKAKPFVVTIPHPNTAAGADGQWIYDVNVYPKNEAIDVDKTIQAQK
glycan array binding signal (z-score) [1]: 2.83
glycan array binding signal (z-score) [2]: -0.245
glycan array binding signal (z-score) (Fuc(a1-2)Gal(b1-3)GlcNAc): -0.136
glycan array binding signal (z-score) [3]: 0.011
glycan array binding signal (z-score) [4]: 1.81
glycan array binding signal (z-score) [5]: -0.23
glycan array binding signal (z-score) [6]: 0.129
glycan array binding signal (z-score) [7]: 1.69
glycan array binding signal (z-score) (Fuc(a1-3)GlcNAc): -0.336
glycan array binding signal (z-score) [8]: 0.002
glycan array binding signal (z-score) (Gal(a1-3)Gal(b1-3)GlcNAc): 1.89
glycan array binding signal (z-score) [9]: -0.21
glycan array binding signal (z-score) [10]: -0.363
glycan array binding signal (z-score) [11]: 0.207
glycan array binding signal (z-score) (Gal(b1-2)Gal): 1.45
glycan array binding signal (z-score) (Gal(b1-3)Gal(b1-4)GlcNAc): -0.145
glycan array binding signal (z-score) [12]: -0.448
glycan array binding signal (z-score) [13]: -0.504
glycan array binding signal (z-score) [14]: 3.13
glycan array binding signal (z-score) (Gal(b1-4)Gal): -0.308
glycan array binding signal (z-score) (Gal(b1-4)GlcNAc): -0.171
glycan array binding signal (z-score) [15]: -0.483
glycan array binding signal (z-score) [16]: 1.54
glycan array binding signal (z-score) [17]: 3.32
glycan array binding signal (z-score) [18]: -0.434
glycan array binding signal (z-score) (Gal3S(b1-3)GlcNAc): -0.055
glycan array binding signal (z-score) (Gal3S(b1-4)Glc6S): 3.06
glycan array binding signal (z-score) [19]: 1.9
glycan array binding signal (z-score) [20]: 7.57
glycan array binding signal (z-score) (Gal4S6S(b1-4)GlcNAc): 0.072
glycan array binding signal (z-score) (Gal6S(b1-4)GlcNAc): 0.396
glycan array binding signal (z-score) [21]: 0.521
glycan array binding signal (z-score) [22]: -0.352
glycan array binding signal (z-score) (GalNAc(b1-4)GlcNAc): -0.187
glycan array binding signal (z-score) [23]: -0.509
glycan array binding signal (z-score) [24]: 0.476
glycan array binding signal (z-score) [25]: -0.002
glycan array binding signal (z-score) (Kdn(a2-3)Gal(b1-4)Glc): 0.117
glycan array binding signal (z-score) [26]: -0.463
glycan array binding signal (z-score) [27]: 0.079
glycan array binding signal (z-score) [28]: -0.244
glycan array binding signal (z-score) [29]: -0.572
glycan array binding signal (z-score) [30]: -0.466
glycan array binding signal (z-score) [31]: 2.52
glycan array binding signal (z-score) [32]: -0.03
glycan array binding signal (z-score) [33]: -0.173
glycan array binding signal (z-score) [34]: -0.454
glycan array binding signal (z-score) [35]: 6.46
glycan array binding signal (z-score) [36]: -0.313
glycan array binding signal (z-score) [37]: 0.006
